Laboratory results reported in the supplement of paper PMC4723716.
± gives the uncertainty stated by the source. In all, about 9,900 compounds were measured (“viability index relative to DMSO control”: median about 1, lowest 2% from about 0.85 on). The full list was thinned out, with the lowest values kept by preference.

System: Plasmodium falciparum NF54 stage V gametocytes
Test: viability index relative to DMSO control (fraction); higher = less gametocyte killing
Details: 2.5 µM, incubation time: 72 h
In short: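 Gametocytes (P. falciparum NF54, stage V) were treated with compound at 2.5 µM for 72 hr at 37°C in low oxygen, in serum-free medium at 0.75% gametocytemia and 1.25% hematocrit. Counts of 20–70 µm2 red particles, taken from one field per well after MitoTracker Red CMXRos with saponin, were divided by the plate mean of solvent-only wells. This ratio is the viability index.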

[1] = library set: Broad Institute DOS
[2] = library set: Broad Institute Blood Stage

Molecule O=C(C[C@H]1CC[C@H](NS(=O)(=O)c2ccc(F)cc2)[C@@H](CO)O1)N1CCN(c2ccccc2)CC1 has a viability index [1] of 1.09 ± 0.13.

CC(C)CC#Cc1ccc([C@@H]2[C@H](CO)N3CCCCN(C(=O)Nc4ccccc4)C[C@@H]23)cc1 was tested, and the viability index [1] was 0.877 ± 0.053.

C[C@H]1CN([C@@H](C)CO)C(=O)c2cc(/C=C/c3ccccc3)cnc2O[C@@H]1CN(C)C(=O)C1CCCCC1 was tested, and the viability index [2] was 0.643 ± 0.072.

Molecule COc1cccc(C#Cc2ccc([C@H]3[C@@H](CO)N4C(=O)CN(C(=O)Cc5ccccc5)C[C@H]34)cc2)c1 has a viability index [2] of 0.778 ± 0.047.

O=S(=O)(c1ccccc1)N1CCCCN2[C@@H](CO)[C@@H](c3ccc(C#CC4CCCC4)cc3)[C@@H]2C1 showed a viability index [1] of 0.8429 ± 0.006.

With COc1ccc2c3c([C@H](CO)N(C[C@]33CN(C3)S(=O)(=O)c3cn(C)cn3)C(=O)Nc3ccc(F)cc3)n(C)c2c1 the viability index [1] was 1.114 ± 0.0043.

O=C(C[C@@H]1C=C[C@@H](NC(=O)c2ccc3c(c2)OCO3)[C@@H](CO)O1)NC1Cc2ccccc2C1 was tested, and the viability index [1] was 0.963 ± 0.11.

Molecule CN1C(=O)c2cc(NC(=O)Nc3ccc(Cl)cc3)ccc2OC[C@H]2O[C@@H](CC(=O)NCCN3CCCCC3)CC[C@H]21 has a viability index [1] of 1.01 ± 0.025.

N#C[C@@H]1[C@H](c2ccccc2-c2cccc(F)c2)[C@@H](CO)N1C(=O)c1cccnc1 was tested, and the viability index [1] was 1.09 ± 0.063.

For CC(C)C#Cc1ccc([C@@H]2[C@H](CO)N3C(=O)CN(C(=O)Cc4ccccc4)C[C@@H]23)cc1, the viability index [1] was 1.1 ± 0.016.

In the case of CN(C)CC(=O)N1[C@H](C(=O)Nc2nccs2)[C@@H](CO)[C@@H]2Cn3c(ccc(C4=CCCCC4)c3=O)[C@@H]21, the viability index [1] is reported as 1.02 ± 0.015.

For COc1ccc(NC(=O)N(C)C[C@H]2Oc3c(NC(=O)CCCCCC(=O)Nc4ccccc4N)cccc3C(=O)N([C@@H](C)CO)C[C@H]2C)cc1, the viability index [1] was 0.645 ± 0.046.

CO[C@H]1CN(C)C(=O)c2cc(NC(=O)Nc3cccc(Cl)c3)ccc2OC[C@H](C)N(C(=O)Nc2c(C)noc2C)C[C@H]1C showed a viability index [1] of 0.7814 ± 0.0047.

COc1ccc(S(=O)(=O)N(C)C[C@H]2OCCCC[C@H](C)Oc3ccc(NC(=O)Cc4ccccc4)cc3C(=O)N([C@H](C)CO)C[C@@H]2C)cc1 showed a viability index [1] of 0.994 ± 0.022.

Molecule O=C(C1CCC1)N1C[C@@H]2N[C@H](C1)[C@H]2c1ccc(/C=C/c2ccccc2)cc1 has a viability index [1] of 1.02 ± 0.042.

Work on CN1C(=O)c2cc(NC(=O)c3ccc4c(c3)OCO4)ccc2OC[C@H]2O[C@@H](CC(=O)O)CC[C@@H]21 yielded a viability index [1] of 1.11 ± 0.071.

For O=C(NC[C@@H]1[C@H](c2ccccc2)[C@@H](CO)N1C(=O)C1CCC1)NC1CCCC1, the viability index [1] was 0.976 ± 0.12.

In the case of O=S(=O)(c1ccc(F)cc1)N1C[C@@H]2N[C@H](C1)[C@H]2c1ccc(/C=C/c2ccccc2)cc1, the viability index [1] is reported as 1.04 ± 0.055.

Molecule C[C@@H]1CCCn2cc(nn2)COCCNC1=O has a viability index [1] of 0.994 ± 0.094.
